Experimental data published in PubChem BioAssay (NCATS).
“And” between values parts separate entries of the source, which are not always exact repeats. Equal values may be shown once. Results filed as inconclusive are left out. The source holds several records for some structures; these can differ, active in one and inactive in another. The source made the active and inactive calls. Unless noted, the call rests on the fitted dose curve; in most records, active means well fitted curve in either direction with a large enough effect (not every such curve was filed as active); inconclusive means small, poorly fitted or top-dose-only effect, or another doubt; inactive means flat fitted curve, though single readings scatter.

Columns and labels:
[1] = AP1 Signaling Pathway (AID 357);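 further: ME-180 reporter cells stimulated with EGF at its EC50 level; on the % scale 0 is the no-effect control and ±100 the full control effect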
Procedure, shortened: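 Modulation of EGF-driven AP-1 transcription was assessed with a beta-lactamase reporter in ME-180 cells. Compound and EC50 EGF were co-incubated 5 hours at 37 °C before 2.5-hour CCF4 loading at room temperature and dual-emission reading.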

[2] = NFAT Signaling Pathway (AID 444); details: Jurkat NFAT-bla M1, carbachol, beta-lactamase ratio, 5 h;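 further: carbachol stimulus at about its EC50 of 1 µM final; on the % scale 0 is the no-effect control and ±100 the full control effect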
Procedure, shortened: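 Jurkat cells carrying an NFAT-driven β-lactamase reporter and co-transfected muscarinic M1 receptor were treated with compound plus carbachol (1 uM final, an EC50 level) for 5 h at 37 °C. CCF4 loading followed for 1 h at RT; 460/530 nm ratio gave %activity.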

[3] = Stat Signaling Pathway (AID 446);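 further: ME-180 cervical cancer cells given 40 pM IL-6 alongside compound; SIE-controlled beta-lactamase reporter measured as 460/530 nm FRET emission ratio; on the % scale 0 is the no-effect control and ±100 the full control effect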
Procedure, shortened: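 Reporter line: ME-180 cervical carcinoma, SIE-beta-lactamase. Treatment: compound with 40 pM IL-6, 5 hrs, 37 C, in low-serum OPTI-MEM with 10 mM HEPES pH 7.3. Detection: 460/530 nm fluorescence.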

[4] = molecular target: Glucocorticoid receptor (Homo sapiens) (UniProt P04150); assay: GR-GFP Redistribution (AID 450;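 active means compounds whose dose series gives a full or clear partial fitted curve of increased nuclear translocation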; further: potency means the concentration at half of the fitted maximal effect); details: U2OS GR-GFP nuclear translocation, laser cytometry, 2 h
Chain of Glucocorticoid receptor (Homo sapiens) (P04150 whole entry, looked up, the tested form may be a part): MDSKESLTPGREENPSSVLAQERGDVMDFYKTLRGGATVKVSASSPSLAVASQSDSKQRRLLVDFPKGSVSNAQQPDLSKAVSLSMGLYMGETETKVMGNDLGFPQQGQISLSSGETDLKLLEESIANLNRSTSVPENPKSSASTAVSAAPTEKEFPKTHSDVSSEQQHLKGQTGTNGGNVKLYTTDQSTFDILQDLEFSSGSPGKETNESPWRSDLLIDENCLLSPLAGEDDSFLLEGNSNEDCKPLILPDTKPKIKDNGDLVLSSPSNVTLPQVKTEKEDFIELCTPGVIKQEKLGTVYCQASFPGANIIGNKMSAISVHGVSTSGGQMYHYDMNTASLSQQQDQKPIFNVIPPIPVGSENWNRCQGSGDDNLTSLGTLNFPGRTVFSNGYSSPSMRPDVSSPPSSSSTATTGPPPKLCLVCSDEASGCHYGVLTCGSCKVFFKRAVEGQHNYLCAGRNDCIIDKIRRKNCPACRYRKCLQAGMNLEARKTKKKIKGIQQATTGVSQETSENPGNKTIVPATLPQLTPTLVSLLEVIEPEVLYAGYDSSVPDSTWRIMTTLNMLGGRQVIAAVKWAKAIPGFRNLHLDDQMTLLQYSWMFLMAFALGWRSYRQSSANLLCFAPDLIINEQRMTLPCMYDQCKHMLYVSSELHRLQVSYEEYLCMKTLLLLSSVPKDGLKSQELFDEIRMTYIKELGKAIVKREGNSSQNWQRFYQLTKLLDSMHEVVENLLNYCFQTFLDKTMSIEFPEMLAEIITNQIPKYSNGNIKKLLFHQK

[5] = molecular target: Glucocorticoid receptor (Homo sapiens) (UniProt P04150); assay: GR-EFC Redistribution (AID 451; calls by dose curve; further: potency means the concentration at half of the fitted maximal effect); details: CHO-K1 GR-EFC translocation, beta-gal luminescence, 2 h
Procedure, shortened: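 CHO-K1 cells stably expressing nuclear-localized β-gal enzyme acceptor and GR fused C-terminally to the enzyme donor fragment; ligand-driven nuclear translocation restores β-gal by complementation. Compounds titrated up to 46 uM final, 2 h at 37 °C; luminescence read.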

[6] = molecular target: Mitogen-activated protein kinase 10 (Mus musculus) (UniProt Q61831); assay: JNK3 AlphaScreen Assay (AID 530);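 further: kinase came from lysate of stimulated human HepG2 cells; signal reports phosphorylation of biotinylated GST-cJun 1-79 at Ser73 with 10 µM ATP; on the % scale 0 is the no-effect control and ±100 the full control effect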
Procedure, shortened: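 Inhibitors reduce antibody binding to phosphorylated biotin-cJun, lowering AlphaScreen luminescence. Lysates from HepG2 cells pre-activated by IL-1beta plus TNF-alpha supplied JNK3; compounds were titrated.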

[7] = molecular target: 3',5'-cyclic-AMP phosphodiesterase 4B (Homo sapiens) (UniProt Q07343); assay: qHTS Assay for Inhibitors of PDE-IV (AID 607; active means well fitted activation curve with a large enough effect in the main read-out, with a control signal flat, not every such curve was filed as active; further: % of control where 0% means no effect)
Chain of 3',5'-cyclic-AMP phosphodiesterase 4B (Homo sapiens) (Q07343 whole entry, looked up): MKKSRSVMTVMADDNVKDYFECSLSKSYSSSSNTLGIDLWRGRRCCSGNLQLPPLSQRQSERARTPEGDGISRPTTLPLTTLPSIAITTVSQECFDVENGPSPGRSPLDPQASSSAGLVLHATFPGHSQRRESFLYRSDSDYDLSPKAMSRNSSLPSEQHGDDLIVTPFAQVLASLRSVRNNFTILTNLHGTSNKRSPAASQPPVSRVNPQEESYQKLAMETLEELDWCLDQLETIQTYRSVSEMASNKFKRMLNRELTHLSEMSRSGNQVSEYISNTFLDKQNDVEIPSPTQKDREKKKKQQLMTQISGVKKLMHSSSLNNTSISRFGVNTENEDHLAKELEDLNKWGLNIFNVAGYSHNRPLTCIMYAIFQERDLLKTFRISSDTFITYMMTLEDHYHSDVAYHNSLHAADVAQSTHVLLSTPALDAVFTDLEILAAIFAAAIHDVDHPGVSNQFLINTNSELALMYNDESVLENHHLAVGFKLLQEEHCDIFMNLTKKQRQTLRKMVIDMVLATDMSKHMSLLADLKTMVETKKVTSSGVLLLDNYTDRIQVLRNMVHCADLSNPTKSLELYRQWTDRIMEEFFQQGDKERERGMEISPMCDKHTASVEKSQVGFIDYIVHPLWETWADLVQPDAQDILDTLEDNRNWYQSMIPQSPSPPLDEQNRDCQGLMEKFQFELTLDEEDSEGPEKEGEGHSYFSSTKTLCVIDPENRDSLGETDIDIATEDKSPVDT
Procedure, shortened: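 Cell-based read-out of cAMP via a modified cyclic nucleotide-gated channel and membrane potential dye (535/590 nm) in HEK293 cells expressing PDE4 endogenously. Compounds tested up to 22.9 uM final; 100 uM RO 20-1724 reference.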

[8] = molecular target: Cytochrome P450 1A2 (Homo sapiens) (UniProt P05177); assay: p450-cyp1a2 (AID 410; calls by dose curve; further: potency means the concentration at half of the fitted maximal effect;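 on activity change, negative = inhibition: -100% = full effect of reference inhibitor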)
Chain of Cytochrome P450 1A2 (Homo sapiens) (P05177 whole entry, looked up): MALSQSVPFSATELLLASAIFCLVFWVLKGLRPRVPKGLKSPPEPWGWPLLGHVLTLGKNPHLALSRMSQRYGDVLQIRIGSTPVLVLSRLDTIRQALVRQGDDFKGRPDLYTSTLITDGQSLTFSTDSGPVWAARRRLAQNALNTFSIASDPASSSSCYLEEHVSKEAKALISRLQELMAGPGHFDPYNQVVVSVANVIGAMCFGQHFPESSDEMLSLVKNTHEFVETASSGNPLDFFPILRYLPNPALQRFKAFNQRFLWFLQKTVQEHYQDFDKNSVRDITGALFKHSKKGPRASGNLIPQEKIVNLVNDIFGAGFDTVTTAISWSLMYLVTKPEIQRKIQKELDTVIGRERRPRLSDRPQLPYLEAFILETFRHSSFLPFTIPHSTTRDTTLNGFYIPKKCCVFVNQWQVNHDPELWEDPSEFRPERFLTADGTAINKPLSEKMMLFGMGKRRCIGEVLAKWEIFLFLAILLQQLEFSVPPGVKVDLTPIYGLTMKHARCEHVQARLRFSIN
Procedure, shortened: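 Luminescent readout of luciferin formed from Luciferin-ME by human CYP1A2; data normalized against complete inhibition by 57 uM furafylline. Enzyme 20nM, substrate 100uM at Km, 100mM KPO4 buffer, 60 min reaction at room temperature.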

[9] = molecular target: Lysosomal acid glucosylceramidase (Homo sapiens) (UniProt P04062); assay: Glucocerebrosidase-p2 (AID 348; in the data active means potency below about 10 µM; further: potency means the concentration at half of the fitted maximal effect); details: purified GBA, blue fluorogenic substrate, 40 min
Chain of Lysosomal acid glucosylceramidase (Homo sapiens) (P04062 whole entry, looked up): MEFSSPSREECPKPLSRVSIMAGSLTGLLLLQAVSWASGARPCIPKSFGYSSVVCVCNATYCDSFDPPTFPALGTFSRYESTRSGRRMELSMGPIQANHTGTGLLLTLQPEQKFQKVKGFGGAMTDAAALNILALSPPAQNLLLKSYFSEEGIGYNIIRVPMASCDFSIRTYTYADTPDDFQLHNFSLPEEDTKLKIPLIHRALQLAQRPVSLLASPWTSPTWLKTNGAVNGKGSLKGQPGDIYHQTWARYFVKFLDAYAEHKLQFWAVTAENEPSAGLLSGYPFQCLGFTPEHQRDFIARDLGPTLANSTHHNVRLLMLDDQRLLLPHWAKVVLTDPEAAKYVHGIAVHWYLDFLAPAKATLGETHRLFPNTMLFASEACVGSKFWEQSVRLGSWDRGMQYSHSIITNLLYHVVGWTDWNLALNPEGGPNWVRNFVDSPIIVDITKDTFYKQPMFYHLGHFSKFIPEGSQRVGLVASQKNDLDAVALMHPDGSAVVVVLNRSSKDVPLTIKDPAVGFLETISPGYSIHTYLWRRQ
Procedure, shortened: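 Compounds titrated from 0.6 nM upwards against 0.2 nM enzyme in pH 5.9 citric acid/KH2PO4, taurocholate, tween-20; blue fluorogenic substrate 80 uM, 40 min room temperature, stopped and read Ex 365/Em 440 for AC50.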

CC[N+](C)(C)Cc1ccccc1Br
inactive: outcome [1] | activity change, negative = inhibition ([2]; at 17.2 µM (top of the series)) -8.6% | activity change, negative = inhibition ([2]; at 38 µM (top of the series)) -11% | outcome [3] | Potency [4] > 46 µM and > 20.6 µM | Potency [5] > 46 µM and > 20.6 µM | outcome [6] | outcome [7]

CC1(C)S[C@@H]2[C@H](NC(=O)[C@@H](NC(=O)N3CCNC3=O)c3ccccc3)C(=O)N2[C@H]1C(=O)O
inactive: outcome [1] | Potency [8] | activity change, negative = inhibition ([2]; at 17.2 µM (top of the series)) -13.7% | outcome [3] | Potency [4] > 20.6 µM | Potency [5] > 20.6 µM | outcome [6] | outcome [7]

CN=C(NC#N)Nc1ccc(C2=NNC(=O)C[C@@H]2C)cc1
inactive and 39.8 µM (active): Potency [8]
inactive: outcome [1] | activity change, negative = inhibition ([2]; at 38 µM (top of the series)) -1.21% | outcome [3] | outcome [6] | outcome [7]

CN(C)CCCN1c2ccccc2C(C)(C)c2ccccc21
active: Potency [8] 5.01 µM
inactive: Potency [9] > 11.4 µM | outcome [3] | Potency [4] > 46 µM | Potency [5] > 9.22 µM | activity change, negative = inhibition [6] -0.792% [at 11.4 µM] | outcome [7]

C[C@]12C=CC(=O)C=C1CC[C@@H]1[C@@H]2[C@@H](O)C[C@@]2(C)[C@H]1CC[C@]2(O)C(=O)COC(=O)CCC(=O)O
active: Potency [4] 0.0285 µM
inactive: outcome [1] | activity change, negative = inhibition ([2]; at 17.2 µM (top of the series)) 20.1% | outcome [3]

Cc1c(C)c2c(c(C)c1O)CC[C@@](C)(CCC[C@@H](C)CCC[C@@H](C)CCCC(C)C)O2
inactive: outcome [1] | Potency [8] | activity change, negative = inhibition ([2]; at 17.2 µM (top of the series)) -1.66% | outcome [3] | Potency [4] > 20.6 µM | Potency [5] > 20.6 µM | outcome [7]

CCN(CC)Cc1cc(Nc2ccnc3cc(Cl)ccc23)ccc1O
inactive: outcome [1] | outcome [3] | Potency [4] > 20.6 µM | Potency [5] > 20.6 µM | outcome [6]

CC(=O)OCC(=O)[C@@]12OC3(CCCC3)O[C@@H]1C[C@H]1[C@@H]3CCC4=CC(=O)C=C[C@]4(C)[C@@]3(F)[C@@H](O)C[C@@]12C
active: Potency [4] 0.000571 µM
inactive: outcome [1] | outcome [3]

CCCC(=O)Nc1ncnc2c1ncn2[C@@H]1O[C@@H]2COP(=O)(O)O[C@H]2[C@H]1OC(=O)CCC
inactive: outcome [1] | activity change, negative = inhibition ([2]; at 17.2 µM (top of the series)) -26.8% | outcome [3] | Potency [4] > 46 µM and > 20.6 µM | Potency [5] > 46 µM | outcome [6]

Nc1c(Br)cc(Br)cc1CNC1CCC(O)CC1 (stereo unspecified)
inactive: outcome [1] | activity change, negative = inhibition ([2]; at 17.2 µM (top of the series)) 0.0265% | outcome [3] | Potency [4] > 20.6 µM | Potency [5] > 20.6 µM | outcome [6] | outcome [7]
